This is part of a sample that, as a whole, favours compounds with a hit. Of some 83,000 tested, about 20% had one in any assay.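 48-hour exposure, single concentration, 96-well plates; percent growth endpoint where 0 means no net growth. Active: below 10.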 Activity calls are given as the source filed them.
Tests used:
Assay in all cases: NCI-60 one-dose screen, 48 h (100 = growth as untreated, 0 = no growth, -100 = all killed)
Conditions in all cases: 10 µM unless noted
NCI-H23 lung = system: NCI-H23 lung
NCI-H226 lung = system: NCI-H226 lung
NCI-H322M lung = system: NCI-H322M lung
HOP-62 NSCLC = system: HOP-62 NSCLC
NCI-H460 lung = system: NCI-H460 lung
HOP-92 NSCLC = system: HOP-92 NSCLC
NCI-H522 lung = system: NCI-H522 lung
A549/ATCC NSCLC = system: A549/ATCC NSCLC
786-0 renal = system: 786-0 renal
COLO 205 colon = system: COLO 205 colon

Measured: growth

C=CCn1c(SCC(=O)Nc2ccc(/C(C)=N\O)cc2)nnc1-c1cc(-c2ccc(OC)cc2)nc2ccccc12
inactive: NCI-H23 lung 33.7% | NCI-H226 lung 41.2% | NCI-H322M lung 31.9% | HOP-62 NSCLC 38.5% | NCI-H460 lung 27.8% | HOP-92 NSCLC 45.9% | NCI-H522 lung 18.7% | A549/ATCC NSCLC 20.1% | 786-0 renal 32.8% | COLO 205 colon 19.2%

CCOc1cccc(Nc2nc(N)nc3[nH]c4ccc(O)cc4c23)c1
inactive: NCI-H23 lung 68.5% | NCI-H226 lung 79.5% | NCI-H322M lung 65.1% | HOP-62 NSCLC 61.7% | NCI-H460 lung 82% | HOP-92 NSCLC 25.9% | NCI-H522 lung 49.2% | A549/ATCC NSCLC 46.6% | 786-0 renal 52.8% | COLO 205 colon 96.9%

O=C(Nc1ccc(-n2cc(-c3ccncc3)c(-c3ccc(O)c(Cl)c3)n2)cc1)c1ccc(Cl)c(C(F)(F)F)c1
active: NCI-H460 lung 8.06% | HOP-92 NSCLC -3.55% | 786-0 renal -30.9%
inactive: NCI-H23 lung 29.9% | NCI-H226 lung 79.6% | NCI-H322M lung 54.6% | HOP-62 NSCLC 33.6% | NCI-H522 lung 24.3% | A549/ATCC NSCLC 28.4% | COLO 205 colon 57.8%

COC(=O)c1ccc2c(c1)Oc1ccc(Cl)cc1-c1cc(C)nn1-2
inactive: NCI-H23 lung 78.1% | NCI-H226 lung 37.4% | NCI-H322M lung 81.9% | HOP-62 NSCLC 37.6% | NCI-H460 lung 14% | HOP-92 NSCLC 61.1% | NCI-H522 lung 82.3% | A549/ATCC NSCLC 40.5% | 786-0 renal 69.5% | COLO 205 colon 69.6%

CC[C@H]1[C@@H]2C=C[C@@H]3[C@H]4C/C=C\C(=O)NCCC[C@@H]5NC(=O)/C(=C(O)/C=C/[C@@H]4C[C@@H]3[C@H]2C[C@H]1C)C5=O
active: NCI-H226 lung 1.14% | HOP-62 NSCLC -49.9% | NCI-H460 lung -51.2% | HOP-92 NSCLC -20.4% | 786-0 renal -80.9%
inactive: NCI-H23 lung 51% | NCI-H322M lung 35.7% | NCI-H522 lung 67.7% | A549/ATCC NSCLC 36.8% | COLO 205 colon 66%

Nc1nc(Cl)cc(NCCCCNc2cc(Cl)nc(N)n2)n1
inactive: NCI-H23 lung 102% | NCI-H226 lung 109% | NCI-H322M lung 87.1% | HOP-62 NSCLC 107% | NCI-H460 lung 121% | HOP-92 NSCLC 74.3% | NCI-H522 lung 83.8% | A549/ATCC NSCLC 108% | 786-0 renal 108% | COLO 205 colon 105%

COc1cc2c(cc1OCCCCC(=O)Nc1ccc(-c3nc4ccccc4s3)cc1)N=C[C@@H]1CCCN1C2=O
active: NCI-H23 lung -11.4% | NCI-H226 lung -43.7% | NCI-H322M lung -0.382% | HOP-62 NSCLC -2.65% | NCI-H460 lung -19.5% | HOP-92 NSCLC -53% | NCI-H522 lung -54% | A549/ATCC NSCLC -42.2% | 786-0 renal -6.44% | COLO 205 colon -60.5%

CCc1c2cc(Cl)ccc2n2cc(Cc3ccccc3)[nH]c(=O)c12
inactive: NCI-H23 lung 94.3% | NCI-H226 lung 100% | NCI-H322M lung 83.7% | HOP-62 NSCLC 103% | NCI-H460 lung 90.9% | HOP-92 NSCLC 96% | NCI-H522 lung 104% | A549/ATCC NSCLC 106% | 786-0 renal 109% | COLO 205 colon 97.5%

CCCCCn1ncc(-c2c(O)c(O)cc3c(O)c(-c4c(C)cc5c(-c6cnn(CCCCC)n6)c(O)c(O)cc5c4O)c(C)cc23)n1
active: NCI-H23 lung -15.1% | NCI-H226 lung -3.01% | HOP-62 NSCLC 4.15% | NCI-H460 lung -3.01% | HOP-92 NSCLC -23.8% | NCI-H522 lung -56.2% | A549/ATCC NSCLC 6.6% | 786-0 renal -10.2% | COLO 205 colon -6.73%
inactive: NCI-H322M lung 33.7%

C/C(=N\N=C1/SCC(=O)N1c1ccccc1)c1ccco1
inactive: NCI-H23 lung 99.4% | NCI-H226 lung 124% | NCI-H322M lung 89.8% | HOP-62 NSCLC 137% | NCI-H460 lung 123% | HOP-92 NSCLC 63.3% | NCI-H522 lung 75.4% | A549/ATCC NSCLC 114% | 786-0 renal 52% | COLO 205 colon 130%

COc1cc2nc(C(=O)N3CCCCC3)cc(Nc3ccccc3)c2cc1OC
inactive: NCI-H23 lung 96.7% | NCI-H226 lung 107% | NCI-H322M lung 96.1% | HOP-62 NSCLC 96% | NCI-H460 lung 102% | HOP-92 NSCLC 73.3% | NCI-H522 lung 65.7% | A549/ATCC NSCLC 98.1% | 786-0 renal 95.3% | COLO 205 colon 116%

O=S(c1ccccc1)c1ccc2nnnn2n1 (stereo not given)
inactive: NCI-H23 lung 100% | NCI-H226 lung 103% | NCI-H322M lung 98.7% | HOP-62 NSCLC 108% | NCI-H460 lung 103% | HOP-92 NSCLC 101% | A549/ATCC NSCLC 99.9% | 786-0 renal 104% | COLO 205 colon 98%
active: NCI-H522 lung -17.6%

Cc1[nH]c2ccc(F)cc2c1CCNC(=O)C1CCN(C(=O)c2ccc(-c3ccccc3)cc2)CC1
inactive: NCI-H23 lung 45.5% | NCI-H226 lung 57.3% | NCI-H322M lung 87% | HOP-62 NSCLC 64.4% | NCI-H460 lung 51% | HOP-92 NSCLC 70.6% | NCI-H522 lung 41.6% | A549/ATCC NSCLC 39.1% | 786-0 renal 63.3% | COLO 205 colon 36.7%

CCOC(=O)n1cnc2c(Cl)ncnc21
inactive: NCI-H23 lung 245% | NCI-H226 lung 113% | NCI-H322M lung 109% | HOP-62 NSCLC 136% | NCI-H460 lung 108% | HOP-92 NSCLC 95.1% | NCI-H522 lung 108% | A549/ATCC NSCLC 103% | 786-0 renal 159% | COLO 205 colon 98.9%

COc1ccc(Cl)cc1NC(=O)c1cc2c(n1C)-c1nc(NC(=O)C(C)(C)C)sc1CC2
inactive: NCI-H23 lung 87.8% | NCI-H226 lung 89.6% | NCI-H322M lung 91.3% | HOP-62 NSCLC 76.4% | NCI-H460 lung 98.1% | HOP-92 NSCLC 67.9% | NCI-H522 lung 69% | A549/ATCC NSCLC 77.2% | 786-0 renal 94.7% | COLO 205 colon 97.7%

O=C(Nc1ccc(-n2cc(-c3ccncc3)c(-c3ccc(O)c(Cl)c3)n2)cc1)c1cc(Cl)cc(Cl)c1
active: 786-0 renal -42.1%
inactive: NCI-H23 lung 59.2% | NCI-H226 lung 89.1% | NCI-H322M lung 50.1% | HOP-62 NSCLC 45.5% | NCI-H460 lung 22.3% | HOP-92 NSCLC 42% | NCI-H522 lung 22% | A549/ATCC NSCLC 35.9% | COLO 205 colon 91.1%

O=c1cc(Cl)[nH]c(=O)[nH]1
inactive: NCI-H23 lung 98.9% | NCI-H226 lung 97.5% | NCI-H322M lung 98.9% | HOP-62 NSCLC 83.2% | NCI-H460 lung 108% | HOP-92 NSCLC 98.2% | NCI-H522 lung 67.7% | A549/ATCC NSCLC 79.5% | 786-0 renal 101% | COLO 205 colon 97.5%

CCOC(=O)c1noc2c1CCc1c-2cn(Cc2ccc(OC)cc2)c1-c1cc(OC)c(OC)c(OC)c1
active: NCI-H460 lung 8.9% | NCI-H522 lung 3.83% | COLO 205 colon 1.98%
inactive: NCI-H23 lung 42.9% | NCI-H226 lung 40.8% | NCI-H322M lung 52.2% | HOP-62 NSCLC 22.8% | HOP-92 NSCLC 63.4% | A549/ATCC NSCLC 43.5% | 786-0 renal 34.7%

CCn1c(C)nc([N+](=O)[O-])c1Sc1nc(N)nc2nc[nH]c12
inactive: NCI-H23 lung 28.8% | NCI-H226 lung 44.3% | NCI-H322M lung 50.9% | HOP-62 NSCLC 24.9% | NCI-H460 lung 10.7% | HOP-92 NSCLC 54.9% | NCI-H522 lung 42.6% | A549/ATCC NSCLC 53.9% | 786-0 renal 24.6% | COLO 205 colon 67.9%

Cc1cc[n+](CCCC[n+]2ccc(C)cc2)cc1
inactive: NCI-H23 lung 96% | NCI-H226 lung 99% | NCI-H322M lung 97.1% | HOP-62 NSCLC 108% | NCI-H460 lung 108% | HOP-92 NSCLC 74.3% | NCI-H522 lung 120% | A549/ATCC NSCLC 104% | 786-0 renal 95.8% | COLO 205 colon 110%

Cc1ccn2cc(Cc3cc(=O)oc4c3ccc3ccccc34)c(=O)nc2c1
inactive: NCI-H23 lung 96.6% | NCI-H226 lung 96.6% | NCI-H322M lung 101% | HOP-62 NSCLC 91.7% | NCI-H460 lung 106% | HOP-92 NSCLC 98.8% | NCI-H522 lung 75.1% | A549/ATCC NSCLC 89.9% | 786-0 renal 95.5% | COLO 205 colon 102%

O=C(Nc1ccc(-n2ccc3c(NC(=O)c4ccccc4)ncnc32)cc1)c1ccc(Cl)c(C(F)(F)F)c1
inactive: NCI-H23 lung 56.5% | NCI-H226 lung 32.3% | NCI-H322M lung 44.1% | HOP-62 NSCLC 45.6% | HOP-92 NSCLC 89.4% | NCI-H522 lung 11.3% | 786-0 renal 54.9% | COLO 205 colon 33.3%
active: NCI-H460 lung -30.5% | A549/ATCC NSCLC -40.8%

COc1ccc(Cl)cc1NC(=O)c1cc2c([nH]1)-c1nc(N)sc1CCC2
inactive: NCI-H23 lung 86.4% | NCI-H226 lung 95.6% | NCI-H322M lung 87.1% | HOP-62 NSCLC 102% | NCI-H460 lung 109% | HOP-92 NSCLC 132% | NCI-H522 lung 64.3% | A549/ATCC NSCLC 69.6% | 786-0 renal 99.7% | COLO 205 colon 121%

NC(CSC(c1ccccc1)(c1ccccc1)c1ccc(F)cc1)C(=O)O (stereo not given)
inactive: NCI-H23 lung 14.4% | NCI-H226 lung 61.8% | NCI-H322M lung 28.7% | A549/ATCC NSCLC 11.7%
active: HOP-62 NSCLC -28.7% | NCI-H460 lung 2.02% | HOP-92 NSCLC -24.3% | NCI-H522 lung -59.1% | 786-0 renal -50.8% | COLO 205 colon 5.57%

O=C(NNC(=O)c1ccc([N+](=O)[O-])cc1)c1ccc([N+](=O)[O-])cc1
inactive: NCI-H23 lung 94.8% | NCI-H226 lung 99.3% | NCI-H322M lung 120% | HOP-62 NSCLC 90.8% | NCI-H460 lung 105% | HOP-92 NSCLC 106% | NCI-H522 lung 84% | A549/ATCC NSCLC 99.3% | 786-0 renal 95% | COLO 205 colon 115%

Fc1ccc(Nc2ncnc3ccc(-c4cn[nH]c4)cc23)cc1Cl
inactive: NCI-H23 lung 80.3% | NCI-H226 lung 57.1% | NCI-H322M lung 15.9% | HOP-62 NSCLC 66.2% | NCI-H460 lung 55.5% | HOP-92 NSCLC 54.6% | NCI-H522 lung 10.3% | A549/ATCC NSCLC 49.5% | 786-0 renal 61.5% | COLO 205 colon 60.7%
